Shown are actives, neighbours in structure and some others; about 2.4% of the full set was active somewhere.
POLB inh = blocks human DNA polymerase beta activity. Pol beta primer extension/strand displacement, fluorescence kinetic. Potency, µM (series often up to 114 µM), inactives show top-dose activity change, negative = inhibition, usual class: inhibitors. P06746. actives 1.3% (n = 340,000); further: potency means the concentration at half of the fitted maximal effect; on the % scale 0 is the no-effect control and ±100 the full control effect
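10 nM enzyme + cpd, 15 min RT; start with substrate 50 nM final; read 0 min and after 10 min RT. Corrected, normalized data; 4-parameter Hill curve fit.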
Pol eta inh-1 = blocks human DNA polymerase eta activity | recombinant Pol eta, fluorescent DNA replication assay | Potency, µM (series often up to 114 µM), for inactives: top-dose activity change, negative = inhibition, most hits filed as inhibitors | actives 1.2% (n = 390,000); further: potency means the concentration at half of the fitted maximal effect; on the % scale 0 is the no-effect control and ±100 the full control effect
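Fluorescent replication assay: 50 nM final substrate added after a 15 min room-temperature compound preincubation with 10 nM enzyme. Signal taken at 0 min and again at 10 min.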
FEN1 inhibitor = blocks human flap endonuclease 1; Recombinant FEN1 flap cleavage, fluorescence, 15 min; Potency, µM (top dose mostly 114 µM), for the others: at the top dose activity change, negative = inhibition, usual class: inhibitors; actives 0.35% (n = 390,000); further: potency means the concentration at half of the fitted maximal effect; on the % scale 0 is the no-effect control and ±100 the full control effect; nearly all actives have a fitted effect of over 65% in size
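Nuclease activity of 10 nM FEN1 was measured after 15 min of room-temperature exposure to titrated compounds, by adding 50 nM flap substrate and reading plates at 0 and 15 min.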
WRN helicase inh = inhibitors of human WRN helicase; Q14191; WRN helicase unwinding, fluorescent forked duplex, kinetic; Potency, µM (doses to about 114 µM), without a hit: top-dose activity change, negative = inhibition, actives largely listed as inhibitors; actives 0.46% (n = 360,000); further: potency means the concentration at half of the fitted maximal effect; on the % scale 0 is the no-effect control and ±100 the full control effect; nearly all actives have a fitted effect of over 55% in size
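Fluorescence dequenching readout, ex 525 nm/em 598 nm, kinetic mode: forked duplex DNA (100 nM final) with adjacent fluorophore and quencher unwound by WRN (20 nM final) with 2 mM ATP. Compound preincubation 15 min, room temperature.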
POLI inh = inhibitors of human DNA polymerase iota | Q9UNA4 | Pol iota fluorescent replication assay, 10 min | Potency, µM (doses to about 115 µM), without a hit: at the highest dose activity, negative = inhibition, most hits filed as inhibitors | actives 1% (n = 390,000) | AID 588590; further: potency means the concentration at half of the fitted maximal effect
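Pol iota at 10 nM preincubated 15 min with compounds at room temperature; reaction started with fluorescent substrate, 50 nM final. Fluorescence read kinetically at 0 and 10 min; buffer-only wells as negative control.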
Pol kappa inh-1 = DNA polymerase kappa (human) inhibition; Q9UBT6; purified Pol kappa, fluorescent DNA synthesis assay, 10 min; Potency, µM (titrated, usually from 107 µM), without a hit: at the top dose activity, negative = inhibition, usual class: inhibitors; actives 0.53% (n = 400,000); further: potency means the concentration at half of the fitted maximal effect; on the % scale 0 is the no-effect control and ±100 the full control effect
Target sequence (Q9UBT6 whole entry, looked up): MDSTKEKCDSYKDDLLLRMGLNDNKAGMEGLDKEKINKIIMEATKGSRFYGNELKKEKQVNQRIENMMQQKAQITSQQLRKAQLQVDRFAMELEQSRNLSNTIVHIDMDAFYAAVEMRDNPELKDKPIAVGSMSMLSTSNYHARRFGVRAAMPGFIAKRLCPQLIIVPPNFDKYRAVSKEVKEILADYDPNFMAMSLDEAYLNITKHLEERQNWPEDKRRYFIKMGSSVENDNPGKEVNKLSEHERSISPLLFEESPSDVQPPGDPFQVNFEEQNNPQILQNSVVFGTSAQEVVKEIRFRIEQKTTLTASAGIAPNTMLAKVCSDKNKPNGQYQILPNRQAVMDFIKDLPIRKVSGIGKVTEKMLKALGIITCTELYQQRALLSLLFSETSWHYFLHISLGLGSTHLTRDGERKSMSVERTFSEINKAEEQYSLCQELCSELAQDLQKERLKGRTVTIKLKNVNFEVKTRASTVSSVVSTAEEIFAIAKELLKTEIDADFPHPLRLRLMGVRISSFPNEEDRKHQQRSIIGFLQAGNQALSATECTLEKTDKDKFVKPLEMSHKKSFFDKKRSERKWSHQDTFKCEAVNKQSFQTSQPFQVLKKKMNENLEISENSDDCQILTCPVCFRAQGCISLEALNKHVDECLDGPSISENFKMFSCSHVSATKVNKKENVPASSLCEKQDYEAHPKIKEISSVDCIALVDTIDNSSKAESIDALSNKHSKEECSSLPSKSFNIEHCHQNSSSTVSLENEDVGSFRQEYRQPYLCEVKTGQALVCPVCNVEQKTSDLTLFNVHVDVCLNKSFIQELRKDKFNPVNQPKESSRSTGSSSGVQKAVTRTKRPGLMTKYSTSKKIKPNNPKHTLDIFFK
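Pol kappa 10 nM + cpd, 15 min RT; start w/ substrate 50 nM final; fluorescence kinetic read, 0 and 10 min. Neg ctrl: buffer, no enzyme.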
GALK confirm = confirmation of human galactokinase (GALK) inhibitors; shares compounds with Pol eta inh-1; purified GALK, Kinase-Glo ATP depletion luminescence; Potency, µM (doses to about 115 µM), for the others: at the highest dose activity, negative = inhibition, most hits filed as inhibitors; actives 70% (n = 150)
Redox cycling = generates H2O2 by redox cycling, flagging GALK artifacts | shares compounds with Pol eta inh-1 | Phenol red-HRP H2O2 redox cycling, absorbance 600 nm | Potency, µM (series often up to 115 µM), for the others: top-dose activity change, negative = H2O2 signal, most hits filed as inhibitors | actives 40% (n = 150) | AID 2035
HEK293 tox = HEK-293 cytotoxicity, GALK inhibitor secondary; shares compounds with Pol eta inh-1; HEK-293 viability, ATP luminescence (CellTiter-Glo), 24/48 h; Potency, µM (highest dose often 46.1 µM), without a hit: top-dose activity change, negative = cytotoxicity, most hits filed as inhibitors; actives 10% (n = 170); further: potency means the concentration at half of the fitted maximal effect; on the % scale 0 is the no-effect control and ±100 the full control effect
Pol kappa inh-2 = Pol kappa (human) inhibition, cherry-pick confirmation. shares compounds with Pol eta inh-1. purified Pol-kappa, fluorescent strand-displacement substrate. Potency, µM, hits mostly inhibitors. actives 76% (n = 920). AID 720501; further: potency means the concentration at half of the fitted maximal effect
Pol eta inh-2 = Pol eta (human) inhibition, cherry-pick confirmation; actives 64% (n = 2,600); Pol eta primer extension, TAMRA/BHQ fluorescence, 10 min; shares compounds with Pol eta inh-1; Potency, µM, most hits filed as inhibitors; further: potency means the concentration at half of the fitted maximal effect
An asterisk follows results filed as active; ? = inconclusive; . = no result given; ! = repeats disagree; [ ] = another dose, or the depositor's remark. The call rests on the fitted dose curve; in most records, active means well fitted curve in the direction sought with a large enough effect; inconclusive means small, poorly fitted or top-dose-only effect, or another doubt; inactive means no such curve, though single readings can be large; an effect the other way counts as inactive or inconclusive.

SMILES	POLB inh	Pol eta inh-1	FEN1 inhibitor	WRN helicase inh	POLI inh	Pol kappa inh-1	Pol kappa inh-2	Pol eta inh-2	others
O=S(=O)(c1ccc2ccccc2c1)N1CCN(S(=O)(=O)c2c(F)cccc2F)CC1	.	-14%	4%	.	26%	1%	.	.
CCOC(=O)c1cc(-c2ccc(/C=C3/C(=O)NC(=O)C(C#N)=C3C)o2)ccc1Cl	35µM*	28µM*	?	?	?	?	.	48*
C=CCc1cccc2cc(C(=O)Nc3ccccc3C(=O)O)c(=O)oc12	?	45µM*	-6%	?	?	-40%	.	?
O=c1cc(-c2ccccc2)oc2cc(O)cc(O)c12	.	9%	-7%	6%	14%	-5%	.	.
O=C(O)/C=C/c1ccc(S(=O)(=O)Nc2ccc(C(=O)NCC(=O)O)cc2)cc1	-16%	18µM*	6%	-2%[11.6 µM]	?	?	.	?
O=C(COc1ccccc1)Nc1nc(-c2cccnc2)cs1	.	?	-2%	-1%	-6%	-14%	.	.
COCCN(C(=O)COC(=O)c1cc2c(s1)CCCC2)c1c(N)n(Cc2ccccc2)c(=O)[nH]c1=O	.	45µM*	0%	-16%[11.6 µM]	50µM*	?	.	?
CCn1c(SCC(=O)c2ccc(O)c(O)c2)nnc1-c1ccccc1	?	?	4%	-31%	?	?	.	.
Cc1noc(NS(=O)(=O)c2ccc(NC(=O)/C=C/c3ccc(Cl)cc3Cl)cc2)c1C	.	-16%	.	-3%	.	.	.	.
CC1(C)CC(=O)C2=C(C1)NC(Nc1nc3ccccc3o1)=NC2c1cccc(Cl)c1 (centres undefined)	.	.	.	.	.	.	.	.	HEK293 tox=?
CC1(C)Oc2ccc(C#N)cc2[C@@H](N2CCCC2=O)[C@@H]1O	12%	-2%	-8%	-10%	2%	-23%	.	.
CON=C(C(=O)NC1C(=O)N2C(C(=O)O)=C(CSc3nc(=O)c(=O)[nH]n3C)CSC12)c1csc(N)n1 (centres undefined)	.	32µM*	-22%	-27%	?	40µM*	21*	30*
Oc1c(Br)cc(Br)c(/C=N/n2c(-c3ccccc3)n[nH]c2=S)c1Br	?	35µM*	?	?	28µM*	?	?	?
Cc1ccc(OCCC(=O)O)cc1	-1%	56µM*	-7%	2%	?	?	.	?
N=C1/C(=C/c2cccs2)C(=O)N=C2SN=C(SCc3ccccc3)N12	?	25µM*	?	?	?	-4%	.	.	GALK confirm=42µM*;Redox cycling=1%;HEK293 tox=-7%
COc1cccc(C(=O)Nc2cc(-c3cn4cccnc4n3)ccc2C)c1OC	18%	-4%	-7%	.	-2%	-2%[60.1 µM]	.	.
O=C(N/N=C/c1oc(O)c2ccccc12)c1ccccc1O	20%	-3%	-11%	-8%	-14%	-22%	.	.
Cc1cccc(OCC(=O)Nc2sc3c(c2C#N)CCC3)c1	1%	-11%	5%	-3%	12%	-8%	.	.
O=C(O)CCCN1C(=O)/C(=C/c2ccncc2)SC1=S	-3%	-4%	-4%	-2%	?	-14%	.	.
Cc1ccc(S(=O)(=O)N2CCC(C(=O)OC3CCOC3=O)CC2)cc1C (centres undefined)	.	-11%	-7%	5%	43%	-2%	.	.
CSC1=NSC2=NC(=O)/C(=C/c3coc4ccccc4c3=O)C(=N)N12	40µM*	14µM*	79µM*	35µM*	-13%	?	67*	.
Cc1cc(C)n(CC(=O)NC2C(=O)N3C(C(=O)O)=C(CSc4nnc(C)s4)CSC23)n1 (centres undefined)	?	22µM*	0%	-9%[11.6 µM]	-14%	-15%	.	?
O=C1NC(=S)N/C1=C/c1cc2c(cc1[N+](=O)[O-])OCO2	-1%	?	-32%	13%	-10%	?	.	85*
CCC(=O)OC1(C)C(=O)C=C2C=C(CCCC(=O)OC)OC=C2C1=O (centres undefined)	.	25µM*	?	-16%[11.6 µM]	?	?	.	54*
COc1ccc2occ(CC(=O)Nc3ccc(S(=O)(=O)Nc4nccc(C)n4)cc3)c2c1	?	79µM*	-15%	.	?	?	47*	?
SMILES	POLB inh	Pol eta inh-1	FEN1 inhibitor	WRN helicase inh	POLI inh	Pol kappa inh-1	Pol kappa inh-2	Pol eta inh-2	others
NC(=S)NN=Cc1nccc2ccccc12	.	-7%	-19%	-12%	108%	-26%	.	.
Cc1cc(C)cc(OCc2cc(=O)n3c(-c4ccccc4)csc3n2)c1	13µM*	?	-6%	.	?	?	?	?
S=c1[nH]nc(-c2cc(-c3ccccc3)n[nH]2)n1/N=C/c1cccc(Cl)c1	7.1µM*	40µM*	?	50µM*	25µM*	?	.	27*
CC1(C)CC(=O)C2=C(C1)c1c(ccc3ccccc13)NC2c1cc([N+](=O)[O-])cc([N+](=O)[O-])c1O (centres undefined)	45µM*	28µM*	?	?	?	-36%	47*	?
Cc1cccc(NC(=O)c2c(NC(=O)C(F)(F)F)sc3c2CCCCC3)c1	?	45µM*	?	.	?	-21%	67*	.
Cc1nc(NS(=O)(=O)c2ccc(Cl)s2)c2c3c(sc2n1)CCCC3	-23%	-5%	-8%	-16%	0%	-21%	.	.	GALK confirm=?;Redox cycling=3%;HEK293 tox=3%

Source: PubChem
